Source: PubChem
MARV entry inh = blocks Marburg virus binding to or entry into cells. Marburg virus pseudotyped entry inhibition, cell reporter. Potency, µM (titrated, usually from 37.8 µM), usual class: inhibitors. actives 1.8% (n = 300,000); calls by dose curve; tested in HEK293 cells
Shiga inhibitor = inhibitors of Shiga toxin in Vero cells. actives 9.2% (n = 290,000). AID 2315. Vero cells, Shiga toxin protein synthesis inhibition reporter. inhibition, % at 38.7 µM; in the data active = inhibition mostly above about 28%, no sharp cut-off; inactive = mostly below about 43%
LASV entry inh = Lassa virus entry inhibition. Lassa virus pseudotype entry inhibition, cell reporter. Potency, µM (highest dose often 37.9 µM), most hits filed as inhibitors. actives 1.2% (n = 300,000). AID 540256; calls by dose curve; tested in HEK293 cells; note: nearly all actives have a fitted effect of over 50% in size
CHX counter = counter-screen hit for Shiga toxin inhibitors, cycloheximide | cell reporter, cycloheximide protein synthesis inhibition counterscreen | max response, % | actives 12% (n = 300,000) | AID 2314; in the data active = max response mostly above about 13%, no sharp cut-off; inactive = mostly below about 14%; note: read at 38.3 µM for the half of the compounds with a filed dose
AMA1 RON2 block = inhibitors of Plasmodium falciparum AMA1-RON2 interaction | actives 0.2% (n = 360,000) | Potency, µM (top dose mostly 58.2 µM), hits mostly inhibitors | AlphaScreen AMA1-biotinylated RON2 peptide binding; active = well fitted inhibition curve with a large enough effect; inconclusive = small, poorly fitted or top-dose-only effect; inactive = no such curve, though single readings can be large or run the other way; note: nearly all actives have a fitted effect of over 45% in size
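AMA1 (3D7) with his tag at 25 nM final met compounds first, then biotinylated RON2 peptide at 25 nM; detection used donor plus acceptor beads, 10 µg/mL apiece, read by AlphaScreen after 30 min at room temperature.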
A number is an active result; n = inactive; u = inconclusive; x = no result given; [ ] = dose if it differs, or a comment. Shown is part of a subset that was picked to be rich in hits.

SMILES	MARV entry inh	Shiga inhibitor	LASV entry inh	CHX counter	AMA1 RON2 block
C[C@H]1CNC(=O)c2c(C(=O)N3CCN(C(=O)OC(C)(C)C)CC3)ncn21	x	x	x	x	n
Cc1cc(C)cc(OCC(=O)Nc2cnn(CCCC(=O)O)c2)c1	n	n	n	n	n
c1ccc(Oc2ccc(-c3ccn[nH]3)cc2)cc1	u	69.0	n	36.6	n
Cc1ccc(SCC(=O)NCc2ccc(F)cc2)cc1	n	n	u	n	n
COc1ccc(C(=O)COC(=O)/C=C/c2ccccc2[N+](=O)[O-])cc1	n	x	n	x	n
Nc1c(C(=O)NCc2ccco2)nnn1-c1ccccc1	n	71	n	42	n
Cc1ccc(C)c(NC(=O)CSc2nc3nccnc3c(=O)n2CCc2c[nH]c3ccccc23)c1	x	x	n	x	x
O=c1[nH]c2ccccc2nc1/C=C/c1ccccc1	n	59	n	45	n
O=S(=O)(Nc1cccc(-c2cn3c(n2)SCC3)c1)c1ccccc1	n	n	n	n	n
COc1cc(/C=C/C(=O)CC(=O)/C=C/c2ccc(O)c(OC)c2)ccc1O	u	n	18µM	n	n
S=C(NCCc1ccccn1)NC1CCCCC1	n	27	u	42	n
Cc1ccc(NC(=O)CN(C)C(=O)Cn2ncc(Cl)c(Cl)c2=O)cc1	5µM	n	16µM	n	n
CCN1CCC(=NNC(=O)c2ccco2)CC1	u	53	n	56	n
Cc1ccccc1C[C@H](C(=O)O)N1C(=O)c2ccc(C(=O)O)cc2C1=O	x	n	x	n	x
Nc1ccc2nc(SCC(=O)N3CCN(c4ccccc4)CC3)sc2c1	u	n	u	n	n
CC(=O)c1cccc(NS(=O)(=O)c2ccc3c(c2)N(C(C)=O)CCO3)c1	x	n	x	n	n
COc1ccc(/C=N/N2CCOCC2)cc1OCc1ccccc1	n	n	n	n	u
CC(=O)c1ccc(NC(=S)NC(=O)/C=C/c2ccc(F)cc2)cc1	n	n	n	20	n
Cn1c(O)c(N=Nc2ccc(F)cc2)c2ccccc21	n	n	u	39.8	n
COc1ccc(C(=O)NNC2=C(C(=O)C(F)(F)F)CCC2)cc1	n	48	u	27	n
CCn1ccc(C(=O)Nc2ccc(S(=O)(=O)Nc3ccccc3OC)cc2)n1	n	n	n	n	n
Cc1nc2ccccc2c(=O)n1CCc1ccccc1	x	n	x	16.4	n
CN(C(=S)NC(=O)CCCOc1ccc(Cl)cc1Cl)c1ccccc1	n	n	n	n	n
Fc1ccc(-n2ncc3c(NCCCN4CCOCC4)ncnc32)cc1	x	x	n	x	x
O=C(Nc1nnc(C2=COCCO2)o1)c1cccc(F)c1	n	n	n	11	n
SMILES	MARV entry inh	Shiga inhibitor	LASV entry inh	CHX counter	AMA1 RON2 block
O=C(NCc1ccccn1)Nc1ccc(Br)cc1Cl	u	135.9	n	63.3	n
CCN(CC)CCCNc1cc(C)nc2cc(-c3cccs3)nn12	18µM	n	n	n	n
Cc1ccc(C(=O)Nc2cccc(-c3cn4ccccc4n3)c2)cc1	u	81	n	41	n
Cc1ccccc1-c1cc(C(=O)Nc2sc(C)c(C)c2C(N)=O)c2ccccc2n1	u	n	16µM	n	n
O=C(N/N=C/C=C\c1ccccc1[N+](=O)[O-])c1cc(-c2ccc3ccccc3c2)n[nH]1	u	n	u	11	n
COc1c(O)ccc(/C=C(\C#N)c2nc3ccccc3[nH]2)c1[N+](=O)[O-]	n	64	n	40	n
CCOC(=O)c1ccc2nc(NC(C)=O)sc2c1	u	n	u	47.9	n
CC(=O)Nc1ccc(S(=O)(=O)NCCC(=O)OCC(=O)NCc2ccccc2)cc1	n	x	n	x	n
O=C(CNC(=O)C1CCCCC1)Nc1ccc(Cl)cc1	n	30	n	23	n
CCN(CC(=O)Nc1ccc(C(C)=O)cc1)CC(=O)Nc1ccccc1C(F)(F)F	n	n	n	n	n
CNC(=S)N/N=C(\C)c1ccc(-n2ccnc2)cc1	n	n	n	n	n
COC(=O)c1sccc1NC(=O)Nc1ccccc1C	n	n	n	n	n
CCCCNC(=O)C[C@@H]1C[C@@]2(C(=O)OCC)CCCC=C2N(CCC2=CCCCC2)C1=O	x	x	x	x	n
O=C(CSc1cn(Cc2ccccc2)c2ccccc12)N1CCOCC1	x	96	x	21	n
Cn1cc(Cl)c(C(=O)OCC(=O)Nc2nc(-c3ccc(Br)cc3)cs2)n1	u	65	n	22	n
